Drawing on PubChem BioAssay (NCI), this text covers growth for 7 compounds.

Compounds without any hit were thinned out: in the full panel of roughly 83,000, 20% have a hit.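 Testing used 96-well plates and a 48-hour single-concentration exposure. Example: -40 means 40% of the starting cells died.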 Values without a mark were called inactive. Active and inactive are the calls of the source. The calls were made as follows: active = growth percent below 10; inactive = the rest.

Some test systems named below: NCI-H23 lung; NCI-H322M lung; HOP-62 NSCLC; NCI-H460 lung; HOP-92 NSCLC; NCI-H522 lung; A549/ATCC NSCLC; 786-0 renal; COLO 205 colon; DU-145 prostate; K-562 leukemia; MALME-3M melanoma; MDA-MB-231 breast; RXF 393 renal; SF-268 CNS; SF-295 CNS; SF-539 CNS; UACC-257 melanoma; M14 melanoma.
Common to all, as to experiment: NCI-60 one-dose screen, 48 h (100 = growth as untreated, 0 = no growth, -100 = all killed)
Details in all cases: 10 µM unless noted

For the compound `CS(=O)(=O)Nc1cc(-c2ccc3ncnc(Nc4ccc5c(cnn5Cc5cccnc5)c4)c3c2)cnc1Cl`, the growth with NCI-H23 lung was 55.8%; in the assay with NCI-H322M lung, 68.7%; with HOP-62 NSCLC, 51.2%; in the assay on NCI-H460 lung it was 79.8%; with HOP-92 NSCLC, -10% (active); in the assay with NCI-H522 lung it was 44.2%. Moreover, the growth in the assay on A549/ATCC NSCLC is 83.7%; in the assay with 786-0 renal, 62.9%; in the assay with COLO 205 colon it was 68.3%; in the assay on DU-145 prostate, 63.4%; in the assay on K-562 leukemia, 57.7%; in the assay with MALME-3M melanoma, 5.01% (active). Further, the growth with MDA-MB-231 breast is 47.6%; in the assay with RXF 393 renal it was 44.4%; in the assay with SF-268 CNS, 27.9%; with SF-295 CNS it was 81.8%; with SF-539 CNS, 41.4%; in the assay on UACC-257 melanoma, 64.5%. The growth in the assay with M14 melanoma is 41%.

For the compound `CN(C)Cc1ccc(C(=O)Nc2ccc3ncnc(Nc4ccc(Oc5cccc(F)c5)c(Cl)c4)c3c2)cc1`, the growth is 49.5% in the assay with NCI-H23 lung; 4.65% (active) in the assay with NCI-H322M lung; 45.1% in the assay on HOP-62 NSCLC; -74.3% (active) in the assay with NCI-H460 lung; 36.2% with HOP-92 NSCLC; -29.6% (active) in the assay with NCI-H522 lung. Besides, the growth is 8.26% (active) in the assay with A549/ATCC NSCLC; -84.9% (active) in the assay with 786-0 renal; -53.3% (active) in the assay with COLO 205 colon; 7.69% (active) with DU-145 prostate; -39.3% (active) in the assay with K-562 leukemia; -80.6% (active) in the assay with MALME-3M melanoma. Moreover, the growth in the assay on MDA-MB-231 breast is -73.9% (active); in the assay with RXF 393 renal, -80.4% (active); in the assay on SF-268 CNS, -31% (active); in the assay on SF-295 CNS, -41.7% (active); in the assay with SF-539 CNS it was -90.1% (active); in the assay on UACC-257 melanoma it was -58.3% (active). For the same compound, the growth in the assay with M14 melanoma is -69.3% (active).

Turning to `CCOC(=O)c1n[nH]n2c1nc(=O)c1cnn(C)c12`, the growth with NCI-H23 lung was 96.5%; in the assay with NCI-H322M lung it was 99.4%; in the assay with HOP-62 NSCLC, 103%; in the assay with NCI-H460 lung, 103%; in the assay with HOP-92 NSCLC, 103%; with NCI-H522 lung, 91%. Besides, the growth in the assay with A549/ATCC NSCLC was 86.7%; in the assay with 786-0 renal it was 106%; in the assay on COLO 205 colon it was 111%; with DU-145 prostate, 98.5%; in the assay with K-562 leukemia, 93%; in the assay with MALME-3M melanoma, 101%. The growth is 113% with MDA-MB-231 breast; 109% in the assay on RXF 393 renal; 96.1% with SF-268 CNS; 108% in the assay with SF-295 CNS; 103% in the assay on SF-539 CNS; 86.4% in the assay on UACC-257 melanoma. The growth in the assay with M14 melanoma was 102%.

Take `Nc1c(C(=O)O)cc(Cl)cc1[N+](=O)[O-]`: the growth in the assay on NCI-H23 lung was 90.6%; in the assay on NCI-H322M lung, 103%; in the assay with HOP-62 NSCLC, 89.7%; in the assay with NCI-H460 lung, 108%; with HOP-92 NSCLC it was 58.7%; with NCI-H522 lung it was 98.4%. Further, the growth in the assay with 786-0 renal was 96.1%; in the assay with COLO 205 colon, 115%; in the assay with DU-145 prostate, 108%; in the assay with K-562 leukemia, 95.2%; in the assay on MALME-3M melanoma, 105%; in the assay with MDA-MB-231 breast, 91.3%. Moreover, the growth in the assay on RXF 393 renal was 88.9%; in the assay with SF-268 CNS, 98%; in the assay with SF-295 CNS, 109%; in the assay on SF-539 CNS, 99.7%; in the assay on UACC-257 melanoma it was 96.8%; with M14 melanoma it was 96.8%.

Regarding `N#Cc1c(-c2cccc([N+](=O)[O-])c2)cc(-c2ccc(Nc3nc(Nc4ccc(F)cc4)nc(Nc4ccc(F)cc4)n3)cc2)nc1N`, the growth in the assay with NCI-H23 lung is 98.6%; in the assay on NCI-H322M lung it was 97.9%; in the assay on HOP-62 NSCLC it was 85.9%; in the assay with NCI-H460 lung, 146%; with HOP-92 NSCLC it was 55.4%; with NCI-H522 lung, 104%. The growth is 86% in the assay with A549/ATCC NSCLC; 94.6% with 786-0 renal; 117% in the assay on COLO 205 colon; 154% in the assay with DU-145 prostate; 80.3% in the assay on K-562 leukemia; 94.7% in the assay on MALME-3M melanoma. Moreover, the growth in the assay with MDA-MB-231 breast was 91.9%; in the assay with RXF 393 renal, -10.3% (active); in the assay on SF-268 CNS, 164%; in the assay with SF-295 CNS, 102%; in the assay with SF-539 CNS, 127%; in the assay on UACC-257 melanoma, 107%. In the assay with M14 melanoma, the growth was 110%.

Turning to `COc1cc(C#Cc2ccc(=O)oc2C#Cc2ccccc2)cc(OC)c1OC`, the growth in the assay with NCI-H23 lung is 64.8%; in the assay on NCI-H322M lung, 103%; in the assay with HOP-62 NSCLC, 102%; in the assay on NCI-H460 lung, 84.7%; in the assay with HOP-92 NSCLC, 112%; with NCI-H522 lung it was 18.2%. The growth in the assay with A549/ATCC NSCLC is 95.7%; in the assay with 786-0 renal, 83%; in the assay with COLO 205 colon it was 23.6%; in the assay with DU-145 prostate it was 65.7%; with K-562 leukemia, 4.76% (active); in the assay with MALME-3M melanoma it was 75.9%. In addition, the growth was 89% in the assay on MDA-MB-231 breast; 78.7% in the assay with RXF 393 renal; 43.5% in the assay with SF-268 CNS; 96.9% in the assay on SF-295 CNS; 110% in the assay with SF-539 CNS; 108% in the assay with UACC-257 melanoma. In addition, in the assay on M14 melanoma, the growth was 72.6%.

As for `C#CC#CC#CC#CC#CC#CC#CC#CC[C@H]1OC[C@H](COC(=O)O[C@@H](C(=O)O[C@H]2C[C@@]3(O)[C@@H](OC(=O)c4ccccc4)[C@@H]4[C@]5(OC(C)=O)CO[C@@H]5C[C@H](O)[C@@]4(C)C(=O)[C@H](OC(C)=O)C(=C2C)C3(C)C)[C@@H](NC(=O)c2ccccc2)c2ccccc2)O1`, the growth in the assay with NCI-H23 lung was 45.8%; in the assay with NCI-H322M lung it was 53.6%; in the assay on HOP-62 NSCLC, 68.9%; in the assay with NCI-H460 lung, 18.8%; in the assay with HOP-92 NSCLC, 57.7%; in the assay on A549/ATCC NSCLC it was 49.6%. Moreover, the growth with 786-0 renal is 83.5%; in the assay on COLO 205 colon, 19.3%; in the assay with DU-145 prostate, 45.3%; with K-562 leukemia, 22.2%; with MALME-3M melanoma, 56.7%; in the assay on MDA-MB-231 breast, 62.5%. The growth with RXF 393 renal was 43%; in the assay with SF-268 CNS, 61.7%; with SF-295 CNS, 44.6%; in the assay with SF-539 CNS, 39.8%; with UACC-257 melanoma, 70.9%; in the assay with M14 melanoma, 27.5%.
